The campaign covered roughly 6,200 compounds. About 2,900 (47%) were called active. So high a share suggests a set chosen from earlier hits. The list shows a part of the results. A number with no mark means an inactive call. Cut-off read from the data, not from the text of the source: active = inhibition above about 50%; inactive = the rest.

The assay is described as follows: Mycobacterium tuberculosis growth inhibition, primary screen (AID 1259343). The following applies: inhibition: at 10 µM, hits give high values; outcome: 10 uM.
What is called inhibition is the change of the read-out against control, counted positive when it falls. Take `COC(=O)c1ccc(CSC(=S)N(C)C)cc1`: the inhibition was 82.1% (active).
With `COc1ccccc1CN(Cc1cccc(C(F)(F)F)c1)Cc1nc(C(=O)O)co1`, the inhibition is 9.16%.
To `CCC(=O)Nc1c(-c2cc(C)cc(C)c2)nc2cc(C)ccn12` belongs 5.69%.
For `CN(Cc1nc(-c2cccs2)no1)CC1Cc2ccccc2O1` (centres undefined) the value was “inactive”; for `CN(Cc1cccc(C#N)c1)C(=O)c1cc2c(s1)CCCCCC2`, 30.1%; for `CC1CCc2nc(NC(=O)C3CCN(c4ncccn4)CC3)sc2C1` (centres undefined), 90.3% (active).
To `Cc1ccc(S(=O)(=O)Nc2ccc(Br)cc2Br)c(C)c1` belongs 50.7% (active).
Consider `CCc1nnc(NC(=O)c2ccc(O)c(Cl)c2)s1`, for which the inhibition was 81.3% (active).
As for `OC(CCc1ccccc1)C1CCN(Cc2nc(Cc3ccccc3F)no2)CC1` (centres undefined), the inhibition is 43.5%.
Turning to `N#CC1(C(=O)Nc2nc(-c3ccc(Cl)s3)cs2)CCCC1`, the inhibition was 89.1% (active).
For `CCN1CCc2c(sc(NC(=O)c3ccc(OC)c(OC)c3)c2-c2nc3ccccc3s2)C1`, the inhibition was 28.1%.
For `FC(F)(F)c1nc2n(n1)C(c1ccc(Cl)cc1)C1=C(N2)c2ccccc2SC1` (centres undefined) the value was 36.9%.
For `COC(=O)c1ccccc1NCc1cc(=O)oc2cc(O)c(O)cc12` the value was 75.9% (active); for `C=CCOc1ccc(-c2ccc(C#N)cc2)cc1`, -10.6%; for `CC1CCN(c2ncnc3c2cnn3Cc2ccc(Cl)cc2)CC1`, 62.6% (active).
For `O=[N+]([O-])c1ccccc1NCCNc1cccc2ccccc12` the value was 26%.
Regarding `COC(=O)c1ccc(CSc2ncnc3c2nnn3Cc2ccc(F)cc2)o1`, the inhibition was 3.1%.
Take `O=C(Cc1cc(-c2ccc(F)cc2F)on1)NCCc1ccccc1`: the inhibition is 93.5% (active).
Regarding `Cc1ccc(C)c(C=CC(=O)c2ccc(O)cc2)c1`, the inhibition is 98.6% (active).
For `O=C(NC(=S)Nc1cccc(C(F)(F)F)c1)c1ccc(Br)o1` the value was -5.04%.
To `CCCCC(CC)CN=C(N)NC(N)=NCCCCCCN=C(N)NC(N)=NCC(CC)CCCC` (centres undefined) belongs 94.5% (active).
As for `O=C(CCc1nnc(Cc2ccc(-c3ccccc3)cc2)o1)NCc1cccnc1`, the inhibition entry was “inactive”.
Consider `CCN(CC)C(=O)COC(=O)c1cc(-c2cc(C)sc2C)nc2onc(C)c12`, for which the inhibition is -34.1%.
For `Cc1cc(N)c2ccccc2[n+]1CCCCCCCCCC[n+]1c(C)cc(N)c2ccccc21` the value was 72.6% (active); for `O=C(Nc1ccccc1-c1cn2c(CN3CCNCC3)csc2n1)c1cnc2ccccc2n1`, 74.8% (active); for `N#CC(C#N)=C1C=C2C=C(N3CCCCC3)CCC2CC1` (centres undefined), 49%.
On to `CN(Cc1cccnc1)c1ccc2c(-c3ccccc3F)noc2n1`, for which the inhibition is 90.6% (active).
Consider `CCOC(=O)c1sc2nc(C)nc(NCC(C)C)c2c1C`, for which the inhibition is -22.6%.
Take `S=c1[nH]nc(SCc2cccs2)s1`: the inhibition is 99.3% (active).
To `CCOc1ccc(OCCCOc2ccccc2Br)cc1` belongs 95.2% (active); to `C=CCNC(=S)Nc1ccc(Cl)cc1Cl`, 4.42%; to `Cc1nn(C)c(C)c1CCC(=O)Nc1ccc(C(C)(C)C#N)cc1`, 71% (active).
On to `Nc1cc(F)c(N2CC3CCC2C3)cc1C(=O)O` (centres undefined), for which the inhibition was 36.3%.
For `O=C(Cc1cc(-c2ccc(F)cc2)on1)N1CCCc2ccccc21`, the inhibition was 56.2% (active).
For the compound `Cc1csc(C(C#N)C(=O)Nc2ccccc2)n1` (centres undefined), the inhibition is -32.9%.
For `O=C(O)C1Nc2ccc3ccccc3c2C2C=CCC12` (centres undefined) the value was 16.2%; for `O=C(Nc1ccc(Oc2ccccc2F)cc1)C1CCN(CCCn2cccn2)CC1`, 86.6% (active).
For `CSc1nc2c(c(=O)n(C)c(=O)n2C)n1CCCc1ccccc1` the value was 28.2%; for `CC(C(=O)Nc1ccc(C23CC4CC(CC(C4)C2)C3)cc1)n1cncn1` (centres undefined), 95.9% (active).
For `COC(=O)c1c(NC(=O)c2ccccc2Cl)sc2c1CCCC2` the value was 98.2% (active); for `Clc1cccc(N2CCN(c3nnnn3-c3ccccc3)CC2)c1`, -17.8%.
Turning to `CCN1CCc2nc3ccccc3c(C(=O)NCc3ccc(OC)cc3)c2C1`, the inhibition is -11%.
For `Cc1ccccc1OCC(=O)Nc1ccc(-n2ccnc2)cc1C(F)(F)F`, the inhibition was 8.11%.
For `Brc1ccccc1-c1nnc(SCc2nnc(-c3ccco3)o2)o1` the value was -32.1%; for `CCOC(=O)N1CCC(NS(=O)(=O)CCCOc2ccc(F)cc2)CC1`, 45%.
For `Cc1ccc(-c2nnc(SCC(=O)c3ccc4c(c3)OCO4)n2C)cc1` the value was 89.8% (active).
For `CCc1ccc(-c2csc(N)n2)s1` the value was 76.7% (active); for `CN(Cc1ccc(C(N)=O)cc1)c1cccc(F)c1C#N`, 13.8%; for `O=C(O[C@@H]1Cc2c(O)cc(O)cc2O[C@@H]1c1ccc(O)c(O)c1)c1cc(O)c(O)c(O)c1`, 78.4% (active).
Regarding `COc1ccc(-c2csc(-n3[nH]c(C)c(N=Nc4nccs4)c3=O)n2)cc1`, the inhibition is 98.8% (active).
To `O=C(COc1ccccc1F)Nc1ccc2c(c1)OC(F)(F)O2` belongs 21.4%; to `Cc1ccccc1OCC(=O)N1CCN(c2ncnc3c2nnn3-c2cccc(F)c2)CC1`, 67.9% (active).
For the compound `CC(Oc1ccc(F)cc1)c1n[nH]c(=S)o1` (centres undefined), the inhibition is -17.5%.
To `COC(=O)c1c(NC(=O)c2ccccc2Br)sc(C)c1C` belongs 88.2% (active); to `Nc1[nH]n(-c2ccccc2)c(=O)c1N=Nc1cccc2ccccc12`, 56.7% (active).
To `O=C(Cc1cccc(Cl)c1)N1CCOC(COc2cccc(C(F)(F)F)c2)C1` (centres undefined) belongs 17.4%; to `COC(=O)C1C(c2ccccc2)C2(c3ccccc3)C(C)(C)C12C(=O)OC` (centres undefined), 10.3%.
In the case of `CCN(CC)c1nc2sc(C(=O)NC3(C)CCCC3)cc2s1`, the inhibition is 32.9%.
For `c1ccc(CCCCc2nn3c(C4CC4)nnc3s2)cc1`, the inhibition is 34.8%.
Take `O=c1c(Cl)cc(C(F)(F)F)cn1Cc1coc(-c2cccs2)n1`: the inhibition is 25.7%.
For `O=C1Nc2ncccc2Oc2cc(F)cc(O)c21` the value was 81.3% (active); for `CCOC(=O)CCCCCCCCCCCCC1C=CCC1` (centres undefined), -30.7%.
As to `COC(=O)CCCCCNC(=O)c1cc([N+](=O)[O-])cc([N+](=O)[O-])c1`, the inhibition is 93.7% (active).
For `CC(C)C(=O)Nc1sc2c(c1-c1nc3ccccc3s1)CCN(C(C)C)C2` the value was 95.2% (active); for `NC(c1ccccc1)c1csc(Nc2ccc(C(F)(F)F)cn2)n1` (centres undefined), 1.35%.
To `COC(=O)COc1ccc2c(=O)c(Oc3ccc(OC)cc3)coc2c1` belongs 8.04%.
For the compound `CC1(C)CN(CC(=O)NCC(=O)N2CCCC2)c2cccc(Cl)c21`, the inhibition was -12.8%.
As for `O=c1[nH]c2cc(Cl)ccc2c(O)c1-c1ccc(Oc2ccccc2)cc1`, the inhibition is 17.5%.
Turning to `OC(c1cn2cc(-c3ccc(F)cc3)nc2s1)(C(F)(F)F)C(F)(F)F`, the inhibition was 15.3%.
Take `CC1(C)C(C(Cl)Cl)C2(Cl)C(Cl)C(Cl)C1(Cl)C2(Cl)Cl` (centres undefined): the inhibition is 76.2% (active).
To `CN(C)C(=O)CSc1ncnc2sc3c(c12)CCCC3` belongs 85.3% (active); to `COc1ccc(OCCCCOc2ccc(Br)cc2)cc1`, 81.2% (active).
With `O=S(=O)(Nc1ccc2ccccc2c1)c1ccc(F)c(F)c1F`, the inhibition was 84.5% (active).
Take `Cc1ccc(C(=O)N2CCCC(C(=O)c3cccc4ccccc34)C2)s1` (centres undefined): the inhibition was 11.3%.
To `COCc1nnc(NS(=O)(=O)c2ccc(Br)cc2)s1` belongs “inactive”; to `C=CCN(CC=C)C(=S)NC(=O)c1ccc(C)cc1`, 98.4% (active).
Consider `O=c1cc(-c2ccccc2)nc2sc(Br)nn12`, for which the inhibition was 102% (active).
For the compound `COc1cc(/C=C/C(=O)Nc2cc(C)nn2-c2nc3c(c(=O)[nH]2)CCC3)cc(OC)c1OC`, the inhibition is 2.27%.
For `COc1ccc(C=NOCc2ccc(Cl)c(Cl)c2)c(OC)c1` the value was 32.8%.
For `O=c1[nH]c2cc(Cl)c(Br)cc2o1` the value was 81.6% (active); for `c1ccc2[nH]c(-c3ccc(OCc4nc(CC5CC5)no4)cc3)nc2c1`, 10.7%; for `Clc1cccc(Nc2nc3nonc3n3nnnc23)c1`, 54.3% (active).
For `N#CC(C#N)=Cc1ccc(-c2ccc(SC(F)F)cc2)o1` the value was -10.2%; for `N#Cc1ccc(NC(=O)Cc2ccc(Cl)c(Cl)c2)cc1`, 17.6%.
For `CCNC(=O)c1cc(N2CCC(c3ccc(OC)cc3)C2)ccn1` (centres undefined), the inhibition was -14.2%.
Consider `CCc1ccc(CNC(=O)Nc2ccc(C#N)cc2)s1`, for which the inhibition is 56.1% (active).
To `COCCNc1ncnc2c1c(-c1ccccc1)cn2-c1cccc(Cl)c1` belongs 42.5%.
For `CCc1noc(CSC2=Nc3ccccc3CS2)n1` the value was 23%.
For `CCOC(=O)c1nn(-c2cccc(Cl)c2)c2nc(-c3cccs3)c(C#N)c(=O)n12` the value was 52.1% (active); for `CC(C)c1cc(C(=O)N2CCCC(N3CCN(c4cccc(C(F)(F)F)c4)CC3)C2)on1` (centres undefined), 46.1%.
For the compound `Cc1ccc(C=NNC(=O)NC2CCCCC2)o1`, the inhibition is -14.7%.
Take `O=C(NCC1CCN(c2ccccc2)C1)N1CCCC1C1CCCC1` (centres undefined): the inhibition is 67.7% (active).
For `N#CCSc1nnnn1-c1ccc(O)cc1` the value was -12.8%; for `Cc1nc(N2CCCCC2)c2c3c(sc2n1)CC(C)CC3` (centres undefined), -32.2%; for `Cc1cc(NC(=O)c2ccco2)n(-c2nc(C)c(C)c(=O)[nH]2)n1`, 100% (active).
For the compound `OCc1ccccc1-c1ccc(-c2nc(CCc3ccccc3)no2)cn1`, the inhibition was 75.2% (active).
To `C=CCC1SC(=NN=Cc2cccs2)NC1=O` (centres undefined) belongs 22.9%.
To `O=C(O)COc1ccccc1-c1nc(-c2ccccc2)c(-c2ccccc2)[nH]1` belongs 13.8%; to `CCN=c1scc(-c2ccc(C)c(C)c2)n1N=Cc1ccc2c(c1)OCCO2`, 70.5% (active); to `Fc1ccc(NC(=S)NC2CCCCC2)c(F)c1F`, 18.1%.
For `Nc1ccc(N=Nc2ccccc2)c(N)n1` the value was 93.8% (active); for `COc1ccc(OCCSc2nnnn2-c2ccc(OC)cc2)cc1`, -17.4%; for `O=C(Nc1n[nH]c(=S)s1)c1cccs1`, 103% (active).
For `CCCc1cc(=O)[nH]c(-n2nc(C)cc2NC(=O)c2cc(OC)c(OC)c(OC)c2)n1`, the inhibition was 100% (active).

These data come from PubChem BioAssay AID1259343 (VanderVen Lab, College of Veterinary Medicine, Cornell …, 2017).
